Reference: PubChem BioAssay (Tox21)
Results filed as inconclusive are left out. Active and inactive are the calls of the source. Unless noted, calls follow the shape of the dose curve; as a rule, active = well fitted curve in the direction sought with a large enough effect in the repeat runs; inconclusive = weak or mixed curves; inactive = no such curve, though single readings can be large; an effect the other way counts as inactive or inconclusive.

Assays:
[1] = target: Androgen receptor (Homo sapiens) (UniProt P10275); assay: qHTS assay to identify small molecule agonists of the androgen receptor (AR) signaling pathway (AID 743036; active = well fitted activation curve with a large enough effect in the signal ratio in the repeat runs, with a control signal flat, not every such curve was filed as active; the % refers to the signal ratio)
Method in brief: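 Activation was read as beta-lactamase FRET signal from LiveBLAzer B/G substrate, added for 2 h at room temperature. Before that, GeneBLAzer AR-UAS-bla GripTite (HEK293) cells had 16 h compound exposure at 37C.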

[2] = target: Androgen receptor (Homo sapiens) (UniProt P10275); assay: qHTS assay to identify small molecule agonists of the androgen receptor (AR) signaling pathway using the MDA cell line (AID 743040; also: nearly all actives have a fitted effect of over 20% in size)
Method in brief: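 Luciferase agonist assay: 16 h compound exposure at 37C without CO2 in MDA-kb2 AR-luc cells, whose MMTV promoter responds to both AR and GR. Luminescence measured after 30 min room-temperature incubation with ONE-Glo.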

[3] = qHTS assay to identify small molecule antagonists of the androgen receptor (AR) signaling pathway using the MDA cell line - cell viability counter screen (AID 743041; also: nearly all actives have a fitted effect of over 45% in size)
Method in brief: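 Viability read by CellTiter-Fluor fluorescence in the same wells as the antagonist screen, added after 15.5 h of a 16 h, 37C exposure. Human breast carcinoma MDA-kb2 AR-luc cells, compounds co-dosed with agonist R1881.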

[4] = target: Androgen receptor (Homo sapiens) (UniProt P10275); assay: qHTS assay to identify small molecule antagonists of the androgen receptor (AR) signaling pathway using the MDA cell line (AID 743042; also: nearly all actives have a fitted effect of over 55% in size)
Method in brief: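 Antagonist mode: compounds plus R1881 agonist added to MDA-kb2 AR-luc cells, incubated 16 h at 37C. Luciferase reporter luminescence quantified, with multiplexed CellTiter-Fluor readout for cell viability.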

[5] = qHTS assay to identify small molecule antagonists of the thyroid receptor (TR) signaling pathway - cell viability counter screen (AID 743064); also: nearly all actives have a fitted effect of over 50% in size
Method in brief: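 In-well cytotoxicity read by CellTiter-Fluor (30 min, 37 C) following 23.5 h exposure of GH3 cells bearing a TRE-luciferase sensor. Compounds were added alongside 1 nM (final) T3 to drive TR transactivation.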

[6] = qHTS assay to identify small molecule antagonists of the thyroid receptor (TR) signaling pathway (AID 743065); also: series mostly up to about 70 µM; nearly all actives have a fitted effect of over 55% in size
Method in brief: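 Antagonism measured as loss of luciferase signal in GH3 cells stably carrying a TRE-luciferase reporter, co-treated with compound and T3 (1 nM final) for 23.5 h at 37 C. Viability was read in the same well by CellTiter-Fluor.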

[7] = test system: thyroid hormone receptor (rat, GH3 cells); assay: qHTS assay to identify small molecule agonists of the thyroid receptor (TR) signaling pathway (AID 743066; calls by dose curve)
[8] = qHTS assay to identify small molecule antagonists of the estrogen receptor alpha (ER-alpha) signaling pathway - cell viability counter screen (AID 743074; calls by dose curve;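 also: HEK293 cells carrying ER-alpha-UAS-bla reporter stimulated with 17beta-estradiol; nearly all actives have a fitted effect of over 45% in size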)
[9] = target: Estrogen receptor (Homo sapiens) (UniProt P03372); assay: qHTS assay to identify small molecule agonists of the estrogen receptor alpha (ER-alpha) signaling pathway (AID 743075; calls by dose curve;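 also: HEK293 GripTite cells with ER-alpha and UAS-driven beta-lactamase reporter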)
[10] = target: Estrogen receptor (Homo sapiens) (UniProt P03372); assay: qHTS assay to identify small molecule agonists of the estrogen receptor alpha (ER-alpha) signaling pathway using the BG1 cell line (AID 743079); also: nearly all actives have a fitted effect of over 20% in size
[11] = qHTS assay to identify small molecule antagonists of the estrogen receptor alpha (ER-alpha) signaling pathway using the BG1 cell line (AID 743080; calls by dose curve;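 also: BG1 cells stimulated with 17beta-estradiol alongside compound; series mostly up to about 70 µM; nearly all actives have a fitted effect of over 25% in size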)
Method in brief: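 Luminescence from a 4×ERE-luciferase reporter in BG1-Luc-4E2 cells served as read-out. Cells, pre-cultured 5 days in stripped-serum phenol-red-free medium, were exposed to compound with 17beta-estradiol co-stimulation for 21.5 h at 37 C.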

[12] = qHTS assay to identify small molecule antagonists of the estrogen receptor alpha (ER-alpha) signaling pathway using the BG1 cell line - cell viability counter screen (AID 743081);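 also: compound given together with 17beta-estradiol as the ER stimulus; series mostly up to about 70 µM; nearly all actives have a fitted effect of over 45% in size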
Aromatase (Homo sapiens) = Aromatase (Homo sapiens) (UniProt P11511); assay: qHTS assay to identify aromatase inhibitors (AID 743083); also: series mostly up to about 70 µM; nearly all actives have a fitted effect of over 55% in size
[13] = qHTS assay to identify aromatase inhibitors - cell viability counter screen (AID 743084);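 also: cells stimulated with testosterone during compound exposure; nearly all actives have a fitted effect of over 55% in size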
[14] = target: Aryl hydrocarbon receptor (Homo sapiens) (UniProt P35869); assay: qHTS assay to identify small molecule that activate the aryl hydrocarbon receptor (AhR) signaling pathway (AID 743085);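 also: HG2L7.5c1 human HepG2 liver cells with stably integrated DRE-driven firefly reporter; series mostly up to about 70 µM; nearly all actives have a fitted effect of over 15% in size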
Method in brief: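 Luminescence (ONE-Glo) from a dioxin-responsive-element luciferase reporter in HG2L7.5c1 HepG2 cells after 24 hr compound exposure at 37C; viability measured by CellTiter-Fluor fluorescence beforehand.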

[15] = qHTS assay to identify small molecule that activate the aryl hydrocarbon receptor (AhR) signaling pathway - cell viability counter screen (AID 743086);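 also: HepG2 liver cells carrying the AhR DRE luciferase reporter; series mostly up to about 70 µM; nearly all actives have a fitted effect of over 45% in size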
Method in brief: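 Cytotoxicity counter screen: CellTiter-Fluor signal (30 min, 37 C) in 4000 HepG2 cells/well carrying the DRE-luciferase reporter, following 24 h compound exposure at 37 C.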

[16] = target: Peroxisome proliferator-activated receptor gamma (Homo sapiens) (UniProt P37231); assay: qHTS assay to identify small molecule agonists of the peroxisome proliferator-activated receptor gamma (PPARg) signaling pathway (AID 743094; active = well fitted activation curve with a large enough effect in the signal ratio in the repeat runs, not every such curve was filed as active; the % refers to the signal ratio)
Method in brief: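 Cell-based bla reporter, HEK293H background, PPARg-driven UAS. Pre-incubation 5 h, 37C, 5% CO2. Compound 17 h, 37C. Substrate 1 h RT; fluorescence.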

[17] = qHTS assay to identify small molecule antagonists of the estrogen related receptor (ERR) signaling pathway - cell viability counter screen (AID 1224818);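 also: series mostly up to about 46 µM; viability measured after 17.5 h of compound exposure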
Method in brief: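 Cytotoxicity check run alongside the ERR antagonist screen: cells exposed to test compounds 17.5 h at 37 C, viability taken as CellTiter-Fluor fluorescence intensity.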

[18] = qHTS assay to identify small molecule agonists of the estrogen related receptor (ERR) signaling pathway (AID 1224820)
Method in brief: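 An ERR cell line provided by NTP was seeded at 2,000 cells per well and allowed to settle for 6 h before compounds in DMSO were added. After 18 h at 37 C, luciferase activity was measured by One-Glo luminescence.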

[19] = test system: estrogen-related receptor alpha (ERRalpha) with PGC-1alpha coactivator, human; assay: qHTS assay to identify small molecule antagonists of the estrogen related receptor signaling pathway with the pleiotropic PPARgamma coactivator (PGC) (AID 1224821; calls by dose curve;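 also: series mostly up to about 46 µM; lower luminescence signal means antagonism of PGC/ERR signalling; nearly all actives have a fitted effect of over 50% in size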)
Method in brief: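 A PGC/ERR cell line supplied by NTP is seeded, allowed 6 h at 37 C, and treated with test compounds in DMSO for 18 h. Signal is then measured as luciferase luminescence using One-Glo.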

[20] = qHTS assay to identify small molecule antagonists of the estrogen related receptor signaling pathway with the pleiotropic PPARgamma coactivator (PGC) cell viability counter screen (AID 1224822;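 also: series mostly up to about 46 µM; viability read after 17.5 h compound exposure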)
Method in brief: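 Viable cell signal (CellTiter-Fluor, 30 min, 37 C/5% CO2) was measured in PGC/ERR cells after a 17.5 h compound incubation.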

[21] = qHTS assay to identify small molecule agonists of the estrogen related receptor signaling pathway with the pleiotropic PPARgamma coactivator (PGC) (AID 1224823)
Method in brief: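 Compounds dissolved in DMSO are added by pin tool to PGC/ERR cells that have settled for 6 h, and incubation continues 18 h at 37 C. Reporter output is measured as One-Glo luminescence.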

[22] = qHTS assay to identify small molecule phospholipidosis (PLD) inducers (AID 1259344; active = well fitted curve in the direction sought with a large enough effect; an effect the other way counts as inactive or inconclusive)
Method in brief: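 Phospholipid accumulation was scored by imaging: fixed, Hoechst-counterstained HepG2 cells stained with LipidTOX Red after 24 h compound exposure at 37 C. Read-outs were pit count and pit intensity per well or per cell, with amiodarone and DMSO controls.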

[23] = target: Nuclear receptor subfamily 1 group I member 2 (Rattus norvegicus) (UniProt Q9R1A7); assay: Rat pregnane X receptor (rPXR) activation by small molecules, qHTS assay (AID 1346983); details: rPXR luciferase reporter cells, One-Glo luminescence, 24 h; max activation: stronger effect = higher value; also: nearly all actives have a fitted effect of over 20% in size
Method in brief: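 Luminescent readout (One-Glo luciferase, 30 min room temperature) followed 24 hr compound treatment at 37 C of rPXR cells plated 2,000 per well and preincubated 5hr; qHTS format with compounds delivered in DMSO.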

[24] = target: Nuclear receptor subfamily 1 group I member 2 (Homo sapiens) (UniProt O75469); assay: CYP3A4 induction through human pregnane X receptor (PXR) by small molecules, qHTS assay (AID 1346984); also: nearly all actives have a fitted effect of over 40% in size
Method in brief: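 Human PXR activation is tracked via CYP3A4 promoter-luciferase in DPX-2 (HepG2) cells. Compounds treat cells for 24hr at 37C, and luminescence is read after One-Glo.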

[25] = target: Nuclear receptor subfamily 1 group I member 2 (Homo sapiens) (UniProt O75469); assay: Human pregnane X receptor (PXR) activation by small molecules, qHTS assay (AID 1346985); also: nearly all actives have a fitted effect of over 40% in size
Method in brief: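 DPX-2 cells (HepG2 co-transfected with a PXR response element and a CYP3A4-promoter luciferase construct) were seeded at 2,000 per well, rested 5 hr at 37C, then exposed to DMSO-dissolved compounds for 24 hr. Activation was read as luciferase luminescence.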
% is scaled to controls: 0 for no effect and ±100 for the full control effect.

Androgen receptor (Homo sapiens), sequence (P10275 whole entry, looked up): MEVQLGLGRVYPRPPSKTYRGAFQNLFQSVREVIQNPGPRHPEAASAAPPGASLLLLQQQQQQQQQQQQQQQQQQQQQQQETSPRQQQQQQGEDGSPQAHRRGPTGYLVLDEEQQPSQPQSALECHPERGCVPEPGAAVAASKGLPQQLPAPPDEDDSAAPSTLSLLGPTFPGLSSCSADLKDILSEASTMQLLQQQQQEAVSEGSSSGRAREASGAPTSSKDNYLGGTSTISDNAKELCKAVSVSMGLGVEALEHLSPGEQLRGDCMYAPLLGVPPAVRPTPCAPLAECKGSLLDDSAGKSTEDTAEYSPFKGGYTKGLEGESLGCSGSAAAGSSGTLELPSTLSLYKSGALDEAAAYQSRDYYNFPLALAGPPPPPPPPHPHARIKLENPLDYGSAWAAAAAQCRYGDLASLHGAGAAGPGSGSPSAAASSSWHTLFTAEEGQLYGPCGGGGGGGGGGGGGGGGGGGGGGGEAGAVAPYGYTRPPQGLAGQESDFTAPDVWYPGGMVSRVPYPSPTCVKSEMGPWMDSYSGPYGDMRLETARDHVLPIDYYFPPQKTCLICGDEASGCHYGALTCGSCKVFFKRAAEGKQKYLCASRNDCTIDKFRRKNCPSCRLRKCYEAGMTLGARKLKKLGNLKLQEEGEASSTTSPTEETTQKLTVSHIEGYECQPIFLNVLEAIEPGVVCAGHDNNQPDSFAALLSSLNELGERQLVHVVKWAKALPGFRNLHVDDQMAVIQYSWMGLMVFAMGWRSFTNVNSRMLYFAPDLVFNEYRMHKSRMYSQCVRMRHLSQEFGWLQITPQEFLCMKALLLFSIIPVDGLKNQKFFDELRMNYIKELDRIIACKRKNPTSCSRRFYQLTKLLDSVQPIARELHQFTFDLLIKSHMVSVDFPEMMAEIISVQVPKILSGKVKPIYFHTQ
Estrogen receptor (Homo sapiens), sequence (P03372 whole entry, looked up): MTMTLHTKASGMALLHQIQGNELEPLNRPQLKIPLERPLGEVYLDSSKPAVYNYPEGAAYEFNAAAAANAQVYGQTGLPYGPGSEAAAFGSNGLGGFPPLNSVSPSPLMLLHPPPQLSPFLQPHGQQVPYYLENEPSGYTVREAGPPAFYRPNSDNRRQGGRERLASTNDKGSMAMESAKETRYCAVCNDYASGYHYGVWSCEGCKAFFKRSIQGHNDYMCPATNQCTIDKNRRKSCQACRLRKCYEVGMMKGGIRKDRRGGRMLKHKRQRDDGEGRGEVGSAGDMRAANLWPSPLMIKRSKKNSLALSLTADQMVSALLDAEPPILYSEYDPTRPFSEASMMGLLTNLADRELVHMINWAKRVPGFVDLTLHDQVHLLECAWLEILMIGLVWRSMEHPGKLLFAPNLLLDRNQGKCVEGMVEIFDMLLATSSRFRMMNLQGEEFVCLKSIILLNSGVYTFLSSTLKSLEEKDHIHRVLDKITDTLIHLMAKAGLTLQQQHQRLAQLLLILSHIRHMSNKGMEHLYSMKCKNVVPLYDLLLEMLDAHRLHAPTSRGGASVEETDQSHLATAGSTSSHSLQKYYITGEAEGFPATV
Nuclear receptor subfamily 1 group I member 2 (Rattus norvegicus), sequence (Q9R1A7 whole entry, looked up): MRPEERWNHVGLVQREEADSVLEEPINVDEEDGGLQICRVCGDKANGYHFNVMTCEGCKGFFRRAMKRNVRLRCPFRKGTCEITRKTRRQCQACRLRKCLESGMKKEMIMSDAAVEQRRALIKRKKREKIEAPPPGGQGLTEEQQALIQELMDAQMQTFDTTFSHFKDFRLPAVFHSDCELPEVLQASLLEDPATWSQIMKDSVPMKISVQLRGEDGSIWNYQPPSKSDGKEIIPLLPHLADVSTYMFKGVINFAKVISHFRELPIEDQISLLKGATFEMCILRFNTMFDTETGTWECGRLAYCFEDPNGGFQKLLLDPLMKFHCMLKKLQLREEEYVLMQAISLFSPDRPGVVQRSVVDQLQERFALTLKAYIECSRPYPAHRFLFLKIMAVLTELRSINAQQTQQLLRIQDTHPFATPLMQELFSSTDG
Aryl hydrocarbon receptor (Homo sapiens), sequence (P35869 whole entry, looked up): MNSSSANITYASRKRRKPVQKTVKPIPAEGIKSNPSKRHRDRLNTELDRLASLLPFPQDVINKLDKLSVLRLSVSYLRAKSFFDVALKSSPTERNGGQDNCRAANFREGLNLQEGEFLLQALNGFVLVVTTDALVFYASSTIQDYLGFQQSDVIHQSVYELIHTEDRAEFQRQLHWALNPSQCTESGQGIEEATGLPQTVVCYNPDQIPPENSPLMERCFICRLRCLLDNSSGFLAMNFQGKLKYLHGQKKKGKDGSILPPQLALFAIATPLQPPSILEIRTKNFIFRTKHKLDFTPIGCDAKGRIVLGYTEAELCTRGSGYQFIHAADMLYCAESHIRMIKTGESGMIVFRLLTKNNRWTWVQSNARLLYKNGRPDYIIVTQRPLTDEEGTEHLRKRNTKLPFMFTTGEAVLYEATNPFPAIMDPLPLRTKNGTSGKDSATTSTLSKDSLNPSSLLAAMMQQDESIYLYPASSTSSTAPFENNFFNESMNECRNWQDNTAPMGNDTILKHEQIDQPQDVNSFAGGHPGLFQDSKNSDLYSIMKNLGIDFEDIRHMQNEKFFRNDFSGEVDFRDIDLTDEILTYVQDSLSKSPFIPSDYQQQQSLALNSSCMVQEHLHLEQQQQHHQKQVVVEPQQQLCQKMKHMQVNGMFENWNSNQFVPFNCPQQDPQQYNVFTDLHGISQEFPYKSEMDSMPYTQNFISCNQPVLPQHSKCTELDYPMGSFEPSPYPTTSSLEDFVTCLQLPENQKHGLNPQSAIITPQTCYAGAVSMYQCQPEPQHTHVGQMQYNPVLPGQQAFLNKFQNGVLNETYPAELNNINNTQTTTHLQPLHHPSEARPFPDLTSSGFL
Peroxisome proliferator-activated receptor gamma (Homo sapiens), sequence (P37231 whole entry, looked up): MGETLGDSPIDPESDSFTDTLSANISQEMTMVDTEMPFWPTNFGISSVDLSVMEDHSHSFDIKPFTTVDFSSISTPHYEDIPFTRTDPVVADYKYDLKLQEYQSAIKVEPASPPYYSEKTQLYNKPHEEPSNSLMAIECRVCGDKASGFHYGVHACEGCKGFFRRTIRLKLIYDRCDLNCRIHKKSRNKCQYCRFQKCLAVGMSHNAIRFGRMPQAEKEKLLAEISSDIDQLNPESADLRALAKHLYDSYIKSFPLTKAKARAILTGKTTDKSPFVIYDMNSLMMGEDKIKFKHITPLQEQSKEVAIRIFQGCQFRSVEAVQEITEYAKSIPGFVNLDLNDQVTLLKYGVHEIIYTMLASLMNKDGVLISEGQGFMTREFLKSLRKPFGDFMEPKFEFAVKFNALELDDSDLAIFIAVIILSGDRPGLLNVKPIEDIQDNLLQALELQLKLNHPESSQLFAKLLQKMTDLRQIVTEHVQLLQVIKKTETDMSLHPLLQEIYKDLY
Aromatase (Homo sapiens), sequence (P11511 whole entry, looked up): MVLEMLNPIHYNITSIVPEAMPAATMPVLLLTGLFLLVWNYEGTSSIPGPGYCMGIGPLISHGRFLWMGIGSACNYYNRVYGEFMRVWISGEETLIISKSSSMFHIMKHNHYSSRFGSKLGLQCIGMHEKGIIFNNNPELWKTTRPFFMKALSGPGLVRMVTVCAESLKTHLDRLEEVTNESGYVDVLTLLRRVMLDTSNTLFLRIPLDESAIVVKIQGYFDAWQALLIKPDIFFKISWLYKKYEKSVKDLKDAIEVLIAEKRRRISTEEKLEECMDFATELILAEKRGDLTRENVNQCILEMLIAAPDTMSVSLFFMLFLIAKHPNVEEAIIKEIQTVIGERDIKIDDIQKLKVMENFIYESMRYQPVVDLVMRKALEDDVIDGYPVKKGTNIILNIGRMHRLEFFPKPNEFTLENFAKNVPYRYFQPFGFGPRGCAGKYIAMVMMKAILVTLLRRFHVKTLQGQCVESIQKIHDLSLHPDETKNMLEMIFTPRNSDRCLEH

CCCCCN(C)CCC(O)(P(=O)(O)O)P(=O)(O)O
inactive: Potency [1] | Potency [2] | Potency [3] | Potency [4] | Potency [5] | Potency [6] | Potency [7] | Potency [8] | Potency [9] | Potency [10] | Potency [11] | Potency [12] | Potency (Aromatase (Homo sapiens)) | Potency [13] | Potency [14] | Potency [15] | Potency [16] | Potency [17] | Potency [18] | Potency [19] | Potency [20] | Potency [21] | Potency [22] | max activation [23] -1.96% | Potency [24] | Potency [25]
